Screening data from PubChem.
Most compounds without a hit are left out; they make up all but 7% or so of the library.
D3 antag – D3 dopamine receptor (human) antagonism. P35462. D3R cells, DiscoveRx beta-arrestin luminescence, antagonist mode; active compounds read low. max response, negative = inhibition, %. 2.5% of 360,000 active; in the data active = max response below about -50%; inconclusive = no clear call, values can overlap the other calls
Target sequence (P35462 whole entry, looked up): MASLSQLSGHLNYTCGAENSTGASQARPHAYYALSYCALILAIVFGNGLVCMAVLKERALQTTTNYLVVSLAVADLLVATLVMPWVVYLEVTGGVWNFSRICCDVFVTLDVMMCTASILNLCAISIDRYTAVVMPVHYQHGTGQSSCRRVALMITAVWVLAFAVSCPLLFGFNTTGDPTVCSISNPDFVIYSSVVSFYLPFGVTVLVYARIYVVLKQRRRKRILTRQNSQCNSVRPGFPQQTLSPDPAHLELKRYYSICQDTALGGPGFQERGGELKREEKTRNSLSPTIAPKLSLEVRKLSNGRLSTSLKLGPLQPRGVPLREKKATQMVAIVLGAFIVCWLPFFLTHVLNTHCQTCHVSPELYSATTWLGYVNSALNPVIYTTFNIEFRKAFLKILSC
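Cells expressing the human receptor were seeded at 1500 cells/well, incubated overnight at 37 degrees C in 5% CO2, then exposed to library compounds with dopamine controls for 90 minutes at 37 degrees C before luminescent detection.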
Integrin act MD – activators of alpha7 integrin expression for muscular dystrophy. alpha7betagal myoblasts, beta-gal FDG fluorescence, 48 h. Potency, µM (doses to about 38.3 µM), actives largely listed as activators. 0.064% of 350,000 active; note: nearly all actives have a fitted effect of over 60% in size
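Alpha7betagal+/- myoblasts (passage 13) were plated 16-24 hr, then exposed to compounds (1:260 dilution of DMSO stock) for 48 hours at 37C. After MPER lysis, β-galactosidase reporter activity was read as FDG fluorescence (ex 480/em 540) after 30 minutes.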
ATXN2 expr inh – reduces ATXN2 reporter expression in HEK-293 cells | HEK-293 ATXN2-luciferase reporter, luminescence, 24 h | Potency, µM (series often up to 57 µM), actives largely listed as inhibitors | 0.72% of 360,000 active; note: nearly all actives have a fitted effect of over 55% in size
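qHTS (up to 57 uM final) was run with 24 h compound exposure of reporter cells at 37 °C. Each well was multiplexed: SteadyGlo luminescence measured ATXN2-luciferase expression after a fluorogenic Gly-Phe-AFC viability readout (25 uM final).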
S2 tox – viability counter-screen for ATXN expression inhibitors. S2 cells (HEK-293 line with an ATXN2-luciferase reporter) viability, CellTiter-Fluor protease fluorescence, 24 h. Potency, µM (series often up to 56.7 µM), actives largely listed as cytotoxic. 0.49% of 400,000 active. AID 651635; note: nearly all actives have a fitted effect of over 40% in size
IL1B secr inh – blocks inflammasome-driven IL-1 beta release; THP-1 LPS/ATP IL-1B secretion, AlphaLISA, 16 h; active compounds read low; activity change, % at 57.5 µM; 4.7% of 360,000 active; AID 743279; in the data active = activity change below about -50%; inconclusive = mostly about -30% to -49%
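Secreted IL-1B measured by AlphaLISA bead assay after 16 h compound exposure of THP-1 cells; compounds (final up to 57.5 uM) added 1 h before LPS (250 ng/mL) and ATP (1.25 mM) stimulation; lower signal means less secretion.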
DRD3 agonist – D3 dopamine receptor (human) agonism; max activation, %; 0.58% of 410,000 active; D3R DiscoveRx beta-arrestin cells, luminescence, 90 min; AID 652048; in the data active = max activation above about 30%
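Cells at 1500/well, incubated overnight, then treated with pinned compounds (dopamine as control) for 90 min at 37 degrees C. DiscoveRx reagent added for 30 - 60 minutes at room temperature; luminescence read.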
Numbers stand for hits; – = inactive; ? = inconclusive; · = not tested or not shown; [ ] = remark or other dose. Unless noted, calls come from the whole dose curve; as a rule, active = well fitted curve in the direction sought with a large enough effect; inconclusive = small, poorly fitted or top-dose-only effect, or another doubt; inactive = no such curve, though single readings can be large; an effect the other way counts as inactive or inconclusive.

SMILES	D3 antag	Integrin act MD	ATXN2 expr inh	S2 tox	IL1B secr inh	DRD3 agonist
O=C(Nc1ccc(N2CCCC2)cc1)c1cc2ccccc2o1	–	–	·	–	–	–
O=C(NCc1cccnc1)C(=O)NCC(c1ccco1)N1CCN(c2ccccc2F)CC1 (stereo not given)	–	–	–	–	–	51
O=S(=O)(/N=C(/c1ccccc1)N1CCOCC1)c1ccc(Br)cc1	–	–	–	–	–	–
C=CCNc1nc(C(=O)OCC(=O)Nc2cccc(SC)c2)cs1	–	–	–	–	–	–
COc1ccc(-c2nc(C#N)c(N3CCc4ccccc4C3)o2)cc1OC	–	–	–	–	-52	36
CC(C)c1cc(=O)n2[nH]c(SCc3ccccc3)nc2n1	–	–	–	–	–	–
O=C(Nc1ccc(-c2nc3ncccc3o2)cc1)c1ccco1	–	–	–	–	?	–
CCOC(=O)C1CCN(C(=O)c2ccccc2N(C)S(C)(=O)=O)CC1	–	–	–	–	–	–
CC(C)=CCCC1(C)C=Cc2c(c(C)cc3c2[nH]c2cc(O)ccc23)O1 (stereo not given)	–	–	?	28.2µM	-74.5	–
COc1ccc(CN2CCN(C(=O)c3ccc4c(c3)CCC4)CC2)cc1OC	–	–	–	–	–	–
O=C1C2CCCCN2C(=O)N1CCCN1CCN(c2cccc(C(F)(F)F)c2)CC1 (stereo not given)	-67	–	–[11.3 µM]	–	–	–
c1cc(-c2cccs2)nc(-c2cccs2)c1	–	–	–	–	–	–
CNC(=O)COc1ncnc2sc(C)c(C)c12	–	–	–	–	–	–
COc1ccccc1N1CCN(Cc2cnc3ccc(Cl)cn23)CC1	-91	–	·	–	–	–
C=CCNC(=O)/C(C#N)=C\c1cc(Cl)c(O)c(OCC)c1	–	–	–	–	–	–
O=C1c2ccccc2-c2onc3ccc(Oc4ccccc4)c1c23	-116	–	?	·	–	–
Cc1nc2c(c(C)nn2-c2ccccc2)c(C)c1CCC(=O)Nc1ccccc1	·	·	–	–	·	–
COc1cc2nc(-c3ccc(N4CCN(C)CC4)cc3)nc(NCCN3CCOCC3)c2cc1OC	·	·	0.39µM	·	·	·
O=C1CCCc2cc(S(=O)(=O)NCC3CCC(C(=O)NCc4ccccc4Cl)CC3)ccc2N1 (stereo not given)	·	·	–	–	·	–
COCCCn1c(C)cc(C(=O)COC(=O)CCc2nc3ccccc3c(=O)[nH]2)c1C	–	–	–	–	-76	–
CC1(CCc2ccc3c(c2)OCO3)NC(=O)c2ccccc2N1 (stereo not given)	–	–	–	–	–	–
COc1ccc(Nc2ccnc(Nc3ccc(OC)cc3)n2)cc1	–	–	?	·	-99.1	–
O=C(NC1CCN(S(=O)(=O)c2ccc(F)cc2)CC1)c1cccc(F)c1	–	–	–	–	–	–
CC(=O)c1cccc(NC(=O)c2cccc3c(-c4cnn(C)c4)coc23)c1	–	·	–	–	-81	–
CCOc1ccc(C(c2c(NC(=O)c3ccccc3)sc(C)c2C)N2CCN(CCO)CC2)cc1 (stereo not given)	–	–	–	?	-67	–
SMILES	D3 antag	Integrin act MD	ATXN2 expr inh	S2 tox	IL1B secr inh	DRD3 agonist
CCN(Cc1ccccc1)S(=O)(=O)c1ccc(C(=O)Nc2nnc(-c3ccccc3OC)o2)cc1	-85.9	–	?	–	–	–
Cc1cccc(C)c1-n1nnnc1C(c1ccccc1)N1CCN(C/C=C/c2ccccc2)CC1 (stereo not given)	-132.7	·	–	–	–	–
COc1ccc(CNC(=O)CN(Cc2ccc(C)cc2)S(=O)(=O)c2ccc(Cl)cc2)cc1	–	–	–	–	–	–
COc1cc(OC)cc(-c2nc3ccccc3c(=O)n2OC(=O)c2ccccc2C)c1	–	–	·	–	-61	34
C=CCN(C(=O)CNS(=O)(=O)c1ccccc1)C(C(=O)NCCOC)c1ccncc1 (stereo not given)	–	–	–	–	–	–
O=C(O)C1CCN(c2nc(-c3ccccc3)c3cc(Br)ccc3n2)CC1	–	–	–	·	–	–
CCOC(=O)C1=NS(=O)(=O)NC(C)=C1	–	–	–	–	–	–
O=C(CNC(=O)c1cc(Cl)cc([N+](=O)[O-])c1)OCC(=O)N1CCCCC1	–	–	–	–	-73.7	–
Cc1ccc(-c2nc(CS(=O)CC(=O)NCc3ccccc3Cl)c(C)o2)cc1 (stereo not given)	·	·	·	·	·	–
O=C(CCCc1ccccc1)NCCc1ccccc1	–	–	·	–	–	–
CCO[C@@H]1OC(C(=O)N2CCN(C)CC2)=C[C@H](c2coc3ccccc3c2=O)[C@H]1CCCO	?	–	–	–	–	–
O=C(C1CCCCN1S(=O)(=O)c1ccccc1[N+](=O)[O-])N1CCCC1 (stereo not given)	-53	–	–	–	?	–
CC(CCc1ccccc1)NC(=O)COC(=O)c1ccc([N+](=O)[O-])cc1 (stereo not given)	–	–	–	–	–	–
CCOc1ccc(/C=C2\SC(N3CCc4ccccc4C3)=NC2=O)cc1	–	–	–	–	-54	–
N#CC(CCc1ccccc1[N+](=O)[O-])(CCc1ccccc1[N+](=O)[O-])C(N)=O	–	–	–	?	–	–
COc1ccccc1N1CCN(Cc2cccs2)CC1	-82	–	–	–	–	–
C=CCN(CC=C)C(=S)NC(=O)c1ccc(OC)cc1	-68.5	–	–	–	–	–
c1ccc(CNc2nc(NCc3ccccc3)c3ccccc3n2)cc1	–	–	?	·	-100	–
O=C(CCl)Nc1ccccc1Sc1ccc(Cl)cc1	?	–	·	·	-100	–
CCN1CCN(C(=O)C2CCN(Cc3cc(Cl)ccc3O)CC2)CC1	–	–	–	–	-77.1	–
O=C1CC(c2ccccc2)Cc2[nH]c(=O)c(C(=O)Nc3ccc(F)cc3)cc21 (stereo not given)	·	·	–	–	·	–
Cc1ccc2[nH]c3c(c2c1)CCN(C)C3	-60	?	–	–	?	–
CN(C)c1ccc(/C=C2\SC(=O)N(CCc3nnc(N)s3)C2=O)cc1	–	–	4µM	–	–	–
Cc1cc(C)c2cc(CN(CCO)C(=O)NC3CCCCC3)c(=O)[nH]c2c1	–	–	–	–	-52	–
